Results reported in PubChem BioAssay (EPA / NIEHS).
Inconclusive results are not listed. The source made the active and inactive calls. How the source made its calls, unless noted: active means hit-call score of the fitted dose curve at least 0.9, where 1 is the maximum; inconclusive means response in the unintended direction; inactive means score below 0.9.

Tests used:
[1] = target: Cellular tumor antigen p53 (Homo sapiens) (UniProt P04637); assay: TOX21_p53_BLA_p2_ratio: Tox21 HCT-116 p53 Agonism Beta-lactamase Assay, Ratio, Phase 2 (AID 2283592)
Outline: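 Gain-of-signal p53 agonism was scored from the beta-lactamase FRET ratio (460/530 nm, 405 nm excitation) in HCT116 cells treated 16 h at 37C, 5% CO2, with DMSO serving as negative control and baseline.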

[2] = TOX21_p53_BLA_p3_viability: Viability Assessment in the Tox21 HCT-116 p53 Agonism Beta-lactamase Assay, Phase 3 (AID 2283593);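 further: cells exposed to compound for 16 h before reading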
Outline: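 HCT116 cells, 4000/well, dosed 5 h after plating by pin transfer (217-fold dilution from DMSO stock) and incubated 16 h at 37C, 5% CO2. Viability read as ATP luminescence with CellTiter-Glo after 30 min at room temperature.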

[3] = TOX21_p53_BLA_p4_viability: Viability Assessment in the Tox21 HCT-116 p53 Agonism Beta-lactamase Assay, Phase 4 (AID 2283597);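 further: hits lower the luminescence signal meaning cytotoxicity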
Outline: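 Following a 16 h exposure at 37C, the treated HCT116 wells were first read for the FRET ratio. They were then lysed with CellTiter-Glo, and ATP luminescence was recorded after 30 min at room temperature.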

[4] = TOX21_p53_BLA_p5_viability: Viability Assessment in the Tox21 HCT-116 p53 Agonism Beta-lactamase Assay, Phase 5 (AID 2283600)
Outline: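 After the 460/530 nm beta-lactamase measurement, the wells received an ATP-detection luciferase reagent; signal was read 30 min later at RT. Compound treatment lasted 16 h on cells pre-incubated 5 h post-seeding.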

[5] = target: Cellular tumor antigen p53 (Homo sapiens) (UniProt P04637); assay: TOX21_p53_BLA_p4_ratio: Tox21 HCT-116 p53 Agonism Beta-lactamase Assay, Ratio, Phase 4 (AID 2283601)
Outline: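 HCT-116 p53 beta-lactamase reporter cells (4000/well) preincubated 5 h, then compound (217-fold dilution of DMSO stock) for 16 h at 37C. CCF4-AM substrate added 2 h at room temperature; 460/530 nm emission ratio fitted upward versus DMSO.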

[6] = target: Cellular tumor antigen p53 (Homo sapiens) (UniProt P04637); assay: TOX21_p53_BLA_p3_ratio: Tox21 HCT-116 p53 Agonism Beta-lactamase Assay, Ratio, Phase 3 (AID 2283596)
Outline: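 HCT116 p53-bla cells (4000/well) given compound in DMSO (217-fold dilution) after 5 h, incubated 16 h at 37C. CCF4-AM substrate 2 h at room temperature; 460/530 nm emission ratio, gain fitted against DMSO.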

[7] = target: Cellular tumor antigen p53 (Homo sapiens) (UniProt P04637); assay: TOX21_p53_BLA_p5_ratio: Tox21 HCT-116 p53 Agonism Beta-lactamase Assay, Ratio, Phase 5 (AID 2283599)
Outline: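 HCT-116 p53-bla cells (4000/well) plated 5 h, dosed with compound (217-fold DMSO dilution) for 16 h at 37 C; CCF4-AM substrate 2 h at room temperature. Activity is the 460/530 nm emission ratio (405 nm excitation), fitted in gain-of-signal direction versus DMSO.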

PGR (gene 5241) [8] = target: PGR (gene 5241) (UniProt P06401); assay: TOX21_PR_BLA_Followup_Agonist_ratio: Tox21 HEK293 Progesterone Receptor (PR) Agonism Beta-lactamase Follow-Up Assay, Ratio (AID 2283933)
Outline: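 PR-UAS-bla HEK293T cells (GAL4-UAS beta-lactamase reporter) in medium with 2% charcoal-stripped FBS received compounds after 6 hr at 37C, then incubated 16 hr. LiveBLAzer FRET substrate added, 2 hr room temperature; cleaved/uncleaved (ch2/ch1) ratio fitted upward versus DMSO.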

PGR (gene 5241) [9] = target: PGR (gene 5241) (UniProt P06401); assay: TOX21_PR_BLA_Followup_Antagonist_ratio: Tox21 HEK293 Progesterone Receptor (PR) Antagonism Beta-lactamase Follow-Up Assay, Ratio (AID 2283934)
Outline: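 PR-UAS-bla HEK293T cells in medium with 2% charcoal-stripped FBS were treated with compounds plus 1 nM (final) promegestone (R5020) for 16 hr at 37C. LiveBLAzer B/G FRET substrate was then added for 2 h at room temperature; signal is cleaved/uncleaved substrate ratio versus DMSO.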

[10] = TOX21_PR_BLA_Followup_Agonist_viability: Viability Assessment in the Tox21 HEK293 Progesterone Receptor (PR) Agonism Beta-lactamase Follow-Up Assay (AID 2283935);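 further: signal loss means lower viability so actives are cytotoxic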
Outline: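 PR-UAS-bla HEK293T cells in 2% charcoal-stripped FBS medium, compound added after 6 hr plating, 16 hr at 37C/5% CO2. After bla FRET read, CellTiter-Glo added; luminescence read after 30 min at room temperature; signal loss marks cytotoxicity.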

PGR (gene 5241) [11] = target: PGR (gene 5241) (UniProt P06401); assay: TOX21_PR_LUC_Followup_Agonist: Tox21 HEK293 Progesterone Receptor (PR) Agonism Luciferase Follow-Up Assay (AID 2283937; active means hit-call score of the fitted dose curve at least 0.9, where 1 is the maximum; inactive means score below 0.9)
Outline: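 HEK293-PR-A-luc cells, pre-cultured 5 days in medium with 10% charcoal-stripped FBS, were seeded at 3,000 cells/well, rested 5 h at 37C, then exposed to compounds 16 h at 37C; luciferase read by ONE-Glo luminescence after 30 min.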

[12] = TOX21_PR_LUC_Followup_Antagonist_viability: Viability Assessment in the Tox21 HEK293 Progesterone Receptor (PR) Antagonism Luciferase Follow-Up Assay (AID 2283940)
Outline: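 HEK293-PR-A-luc cells, precultured 5 days in assay medium with 10% charcoal-stripped FBS, were seeded at 3,000 cells/well, treated with compounds in DMSO for 16 h at 37C, and viability was read as cellular ATP by CellTiter-Glo luminescence.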

[13] = TOX21_PR_LUC_Followup_Agonist_viability: Viability Assessment in the Tox21 HEK293 Progesterone Receptor (PR) Agonism Luciferase Follow-Up Assay (AID 2283941);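 further: loss of signal means cytotoxicity so actives lower viability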
Outline: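 HEK293-PR-A-luc cells, pre-cultured 5 days in 10% charcoal-stripped FBS, were seeded at 3,000 cells/well, rested 5 h at 37C, then given compound in DMSO for 16 h at 37C. Cellular ATP was read by CellTiter-Glo luminescence; signal loss indicates cytotoxicity.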

Measured: AC50

PGR (gene 5241), sequence (P06401 whole entry, looked up, the tested form may be a part): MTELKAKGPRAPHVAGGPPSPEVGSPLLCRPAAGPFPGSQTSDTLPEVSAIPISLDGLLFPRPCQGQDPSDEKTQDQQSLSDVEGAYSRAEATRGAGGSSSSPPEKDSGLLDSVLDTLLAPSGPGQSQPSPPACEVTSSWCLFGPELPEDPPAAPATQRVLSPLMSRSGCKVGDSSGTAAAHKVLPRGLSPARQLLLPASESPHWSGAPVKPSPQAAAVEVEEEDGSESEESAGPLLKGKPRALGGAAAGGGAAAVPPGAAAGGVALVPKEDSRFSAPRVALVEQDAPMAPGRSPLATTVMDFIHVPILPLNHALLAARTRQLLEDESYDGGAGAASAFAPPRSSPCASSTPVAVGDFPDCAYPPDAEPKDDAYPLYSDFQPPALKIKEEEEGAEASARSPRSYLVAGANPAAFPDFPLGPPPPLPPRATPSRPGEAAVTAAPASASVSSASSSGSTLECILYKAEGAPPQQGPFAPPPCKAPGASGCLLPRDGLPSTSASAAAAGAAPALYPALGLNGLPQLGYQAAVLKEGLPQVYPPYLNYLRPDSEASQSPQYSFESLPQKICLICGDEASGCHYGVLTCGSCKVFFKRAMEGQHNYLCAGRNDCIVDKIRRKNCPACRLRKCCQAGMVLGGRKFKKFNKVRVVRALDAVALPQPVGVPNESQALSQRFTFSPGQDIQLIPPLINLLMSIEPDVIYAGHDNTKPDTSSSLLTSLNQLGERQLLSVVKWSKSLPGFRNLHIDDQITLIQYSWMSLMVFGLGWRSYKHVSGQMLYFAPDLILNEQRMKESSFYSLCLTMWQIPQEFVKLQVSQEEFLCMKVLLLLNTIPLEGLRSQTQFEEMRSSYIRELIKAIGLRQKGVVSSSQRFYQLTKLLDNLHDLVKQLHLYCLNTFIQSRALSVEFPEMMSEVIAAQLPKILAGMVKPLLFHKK
Cellular tumor antigen p53 (Homo sapiens), sequence (P04637 whole entry, looked up): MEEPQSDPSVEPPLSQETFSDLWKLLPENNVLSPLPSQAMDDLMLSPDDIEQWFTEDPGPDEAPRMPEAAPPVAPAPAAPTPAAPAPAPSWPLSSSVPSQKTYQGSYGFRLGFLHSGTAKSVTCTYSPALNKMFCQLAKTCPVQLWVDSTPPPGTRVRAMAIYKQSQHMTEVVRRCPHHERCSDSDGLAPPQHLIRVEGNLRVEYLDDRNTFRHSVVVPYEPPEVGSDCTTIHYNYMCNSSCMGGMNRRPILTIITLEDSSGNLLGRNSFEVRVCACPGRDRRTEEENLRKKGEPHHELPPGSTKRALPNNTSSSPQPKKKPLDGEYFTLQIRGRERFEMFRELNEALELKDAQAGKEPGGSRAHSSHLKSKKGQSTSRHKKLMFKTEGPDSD

COC1=CC(=O)O[C@@H](/C=C/c2ccccc2)C1
inactive: [1] | [2] | [3] | [4] | [5]

Cc1c(Cl)c(=O)oc2cc(OP(=O)(OCCCl)OCCCl)ccc12
inactive: [1] | [2] | [6] | [7] | [4] | [5]

CC(C)Br
inactive: [1] | [2] | [3]

C[N+](C)(C)CCOC(=O)C(O)(c1ccccc1)c1ccccc1
inactive: [1] | [2] | [3] | [4] | [5]

C=C[C@H]1CN2CC[C@H]1C[C@H]2[C@H](OC(=O)OCC)c1ccnc2ccc(OC)cc12
inactive: [1] | [2] | [3] | [7] | [4] | [5]

CCCN
inactive: [1] | [2] | [6] | [7] | [4] | [5]

O=C(O)C(Cl)(Cl)Br
inactive: [1] | [2] | [3] | [7] | [5]

O=C(C[C@@H]1NCCC[C@H]1O)Cn1cnc2cc(Br)c(Cl)cc2c1=O
inactive: [1] | [2] | [3] | [4]

CCCCCCI
inactive: [1] | [2] | [6] | [7] | [4]

Cc1ncc2n1-c1ccc(Cl)cc1C(c1ccccc1F)=NC2
inactive: [1] | [2] | [3] | [7] | [5]

C=C1C[C@@H]2[C@H](CC[C@]3(C)C(=O)CC[C@@H]23)[C@@]2(C)C=CC(=O)C=C12
active: PGR (gene 5241) [9] 23 µM
not listed: [3] | [4] | [5] | [7]
inactive: all other assays above

[S]=[Sb](=[S])[S][Sb](=[S])=[S]
inactive: [1] | [2] | [6] | [7] | [4] | [5]

Oc1ccc2c3c1O[C@H]1[C@@H](O)C=C[C@H]4[C@H](C2)NCC[C@@]341
inactive: [1] | [2] | [6] | [7] | [4]

CC(=O)OC1CN2CCC1CC2 (configuration not stated)
inactive: [1] | [2] | [6] | [7] | [4] | [5]

COc1ccc2c(c1OC)C(=O)O[C@H]2[C@@H]1c2cc3c(cc2CCN1C)OCO3
inactive: [1] | [2] | [6] | [7] | [4] | [5]

COC(=O)C(Cl)C(=O)OC
inactive: [1] | [2] | [3] | [4]

CCOC(=O)C(Cl)C(C)=O (configuration not stated)
inactive: [1] | [2] | [6] | [7] | [4] | [5]

Cn1cc(C2=C(c3cn(C4CCN(Cc5ccccn5)CC4)c4ccccc34)C(=O)NC2=O)c2ccccc21
inactive: [1] | [2] | [7] | [5]
active: [6] 12 µM
